In PubChem BioAssay AID1030 (National Center for Advancing Translational Sciences (NCATS), 2008) one finds Potency data, which are given here for 103 compounds.

Out of some 220,000 compounds screened, about 16,000 (7.3%) were called active. Where a call stands in place of a potency, no number is given. Another 25% or so got no clear call; they are omitted. This is one part of a sample in which actives are shown more often than they occur. Calls come from the whole dose curve; as a rule, active = well fitted inhibition curve with a large enough effect (not every such curve was filed as active); inconclusive = small, poorly fitted or top-dose-only effect, or another doubt; inactive = no such curve, though single readings can be large or run the other way.
Potency is the fitted concentration of half-maximal effect.

Chain of Aldehyde dehydrogenase 1A1 (Homo sapiens) (P00352 whole entry, looked up): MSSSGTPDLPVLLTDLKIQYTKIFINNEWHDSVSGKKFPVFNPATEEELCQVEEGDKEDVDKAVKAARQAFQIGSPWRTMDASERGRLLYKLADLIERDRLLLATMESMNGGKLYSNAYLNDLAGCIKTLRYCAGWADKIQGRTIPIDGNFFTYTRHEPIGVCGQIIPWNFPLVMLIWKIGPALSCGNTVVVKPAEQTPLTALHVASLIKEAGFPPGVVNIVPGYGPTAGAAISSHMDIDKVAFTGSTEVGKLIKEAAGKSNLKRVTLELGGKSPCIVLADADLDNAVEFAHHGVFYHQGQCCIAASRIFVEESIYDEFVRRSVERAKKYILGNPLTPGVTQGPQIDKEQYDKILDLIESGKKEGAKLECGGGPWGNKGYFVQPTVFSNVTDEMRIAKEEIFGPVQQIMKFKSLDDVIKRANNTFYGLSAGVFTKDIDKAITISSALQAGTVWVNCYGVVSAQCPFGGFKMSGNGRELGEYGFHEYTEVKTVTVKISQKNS

The assay addresses Aldehyde dehydrogenase 1A1 (Homo sapiens) (UniProt P00352). Nature of the assay: qHTS Assay for Inhibitors of Aldehyde Dehydrogenase 1 (ALDH1A1). The note with it: Purified ALDH1A1, NADH fluorescence, propionaldehyde substrate; series mostly up to 75.3 µM.
For `CC(C)C(C)(C#N)NC(=O)CSc1nncn1-c1ccccc1` (stereo not drawn), the Potency entry is “inactive”. Under `Fc1ccc(NC(=S)N2CCc3[nH]c4ccccc4c3C2)cc1` stands “inactive”. The value for `O=C(O)C1CCN(C(=O)c2cc(F)cc3c2OCOC3)CC1` was “inactive”; that for `Cc1ccc(-c2n[nH]c(=S)n2/N=C/c2cc3c(cc2[N+](=O)[O-])OCO3)cc1` was “inactive”. `CC(C)Oc1ccc(Cc2n[nH]c(=S)n2Cc2ccccc2)cc1Cl`: the Potency result is “inactive”. The value for `CCOc1ccc(C(=O)N(Cc2ccc(N(C)C)cc2)C2CCS(=O)(=O)C2)cc1` (stereo not drawn) was 12.6 µM (active); that for `Cc1ccc(-n2nc(C)c(/C=N/NC(=O)c3cccs3)c2Cl)cc1` was “inactive”; that for `CCn1c(CNc2ccc(OC)cc2)nnc1SCC(=O)c1ccc(OC)cc1` was 0.199 µM (active). Consider `COc1cc(C(=O)N2CCOCC2)cc(OC)c1OC`, for which the Potency result was “inactive”. The value for `CSc1sc(C(=O)NNC(=O)c2ccc(Cl)cc2)c2c1C=CCC2` was “inactive”. Under `COc1cccc(CNC(=O)c2n[nH]c3ccccc23)c1` stands “inactive”; under `O=[N+]([O-])c1cc(Cl)cc(/C=N/NC(=S)Nc2cc(S(=O)(=O)N3CCOCC3)ccc2Cl)c1O`, 0.178 µM (active). Consider `C=C(C)C(=O)c1ccc(F)cc1`, for which the Potency result was “inactive”.

Take `CCOC(=O)C1=C(C)N=C2c3ccccc3C(=O)C2C1c1ccc(Br)cc1` (stereo not drawn): the Potency entry was “inactive”. The value for `CC1(C)Cc2cccc(OCC(=O)Nc3nccs3)c2O1` was “inactive”. As to `O=C1CCCC2=C1C(c1cccs1)CC(=O)N2c1ccc(F)cc1` (stereo not drawn), the Potency result was “inactive”. As for `CC(=O)c1ccc(NC(=S)NC(=O)CC(C)C)cc1`, the Potency result was “inactive”.

Consider `Cc1ccc(C)n1NC(=O)c1ccc([N+](=O)[O-])cc1`, for which the Potency result was “inactive”. Under `CSC1=N/C(=C\c2ccc3c(c2)OCO3)C(=O)S1` stands “inactive”. The value for `Fc1ccccc1Cc1ccc(Cl)nn1` was “inactive”. On to `O=c1[nH]c2cccnc2n(CCNc2ncc(C(F)(F)F)cc2Cl)c1=O`, for which the Potency entry was “inactive”.

Regarding `c1ccc(Nc2n[nH]nc2-c2ccccc2)cc1`, the Potency result is “inactive”.

With `O=C(NCCc1ccc(F)cc1)c1n[nH]c2ccccc12`, the Potency entry was “inactive”. Under `S=C(NC1CCCCC1)NN1CCOCC1` stands “inactive”; under `CC(=O)c1c(C)[nH]c(C(=O)OCC(=O)Nc2cc(S(=O)(=O)N3CCCCC3)ccc2C)c1C`, “inactive”; under `COc1ccc(N2CCN(C(=O)CSc3ncnc4c3cnn4-c3ccc(OC)cc3)CC2)cc1`, “inactive”. The value for `CC(C)c1nc(CNC(=O)CC2C(=O)NCCN2Cc2ccoc2)cs1` (stereo not drawn) was “inactive”; that for `CCNc1ccc(C(=O)OCC(=O)N2c3ccccc3NC(=O)C2(C)C)cc1[N+](=O)[O-]` was 11.2 µM (active).

For `O=C(c1ccc(-n2cnnn2)cc1)N1CCN(C(c2ccccc2)c2ccccc2)CC1`, the Potency entry was “inactive”. For the compound `Cn1cc(CN2CCC(C(O)CCc3ccccc3)CC2)c(-c2ccccc2F)n1` (stereo not drawn), the Potency entry is “inactive”.

Consider `O=C1C=CC(=O)N1c1ccc(N2CCCCC2)cc1`, for which the Potency was 0.251 µM (active). Under `Cc1ccc(NC(=O)N2CCC(C(=O)NCc3ccc(F)cc3)CC2)cc1` stands “inactive”; under `Cc1ccc(S(=O)(=O)NCCc2nnc3ccc(SCc4cccnc4)nn23)cc1`, “inactive”; under `CCSc1nnc(NC(=O)Cc2ccccc2OC)s1`, “inactive”. The value for `CC(O)[C@@H](N)C(=O)O` (stereo partly drawn) was “inactive”; that for `CCc1ccccc1NC(=O)CSc1nnc(-c2ccncc2)o1` was “inactive”. The value for `O=C(CN1CCN(c2ccc(O)cc2)CC1)Nc1cc(S(=O)(=O)N2CCOCC2)ccc1Cl` was 25.1 µM (active).

As to `O=C(CCC(=O)c1cccs1)NC1CCCCCC1`, the Potency result is “inactive”. Consider `Nc1nc(O)c(CC(=O)O)s1`, for which the Potency entry was “inactive”. For `Cc1ccc(-n2c(C)cc(/C=C(\C#N)C(=O)NCC3CCCO3)c2C)cc1` (stereo not drawn), the Potency is 3.16 µM (active). Turning to `C/C(=N/OC(=O)c1cccc(C(F)(F)F)c1)c1cnccn1`, the Potency entry was “inactive”.

Take `O=S(=O)(NCCSc1ccccn1)c1ccc(Cl)cc1`: the Potency entry is “inactive”. As for `CCOc1ccccc1C(=O)NCc1ccco1`, the Potency entry was “inactive”. As for `COc1ccc(-c2[nH]ncc2CN(Cc2nccn2C)C(C)C)cc1F`, the Potency entry was “inactive”. With `COc1ccc(CS(=O)/C(Cl)=C(/Cl)C(=O)Nc2ccc(OC)nc2)cc1` (stereo not drawn), the Potency was 8.91 µM (active). As to `CN1CCN(c2nc3c(c(=O)[nH]c(=O)n3C)n2Cc2cccc3ccccc23)CC1`, the Potency was 25.1 µM (active). The value for `Cc1ccccc1CN1C[C@@H]2C[C@@H](c3ccc4nsnc4c3)N3CCC[C@@]23C1=O` was “inactive”; that for `O=C(COC(=O)c1ccc(F)cc1)Nc1nc2ccc([N+](=O)[O-])cc2s1` was “inactive”; that for `CCOC(=O)C1(Cc2cccc(OC)c2)CCN(Cc2csc(C(C)=O)c2)CC1` was “inactive”.

For `COc1ccc(C2C(C#N)=C(N)N(c3ncn[nH]3)C3=C2C(=O)CCC3)cc1` (stereo not drawn), the Potency result was “inactive”. The value for `Cc1ccc(C2=NN(C(=O)COc3ncnc4ccccc34)C(c3ccco3)C2)cc1` (stereo not drawn) was “inactive”; that for `O=[N+]([O-])c1ccccc1/C=N/n1c(COc2ccccc2)n[nH]c1=S` was 15.8 µM (active). For `CC(C)(C)NC(=O)c1ccc(Cn2cc(C(F)(F)F)ccc2=O)cc1`, the Potency result was “inactive”.

For the compound `CCCCNc1nc2c(c(=O)n(C)c(=O)n2C)n1Cc1cccc(OC)c1`, the Potency result was “inactive”.

Consider `Cn1c(N)c(C(=O)COC(=O)/C=C/c2ccc(OC(F)F)cc2)c(=O)n(C)c1=O`, for which the Potency entry is “inactive”. As for `CCN1CCC2(CCN(Cc3cn[nH]c3-c3ccc(OC)c(F)c3)C2)C1` (stereo not drawn), the Potency entry was “inactive”. The value for `CCOC(=O)c1nn(-c2cccc(C)c2)cc1C(=O)c1ccccc1` was 5.01 µM (active); that for `CC(C)(C)NCC(O)COc1cccc2[nH]c(=O)[nH]c12` (stereo not drawn) was “inactive”; that for `CC(=O)C1=C(C)NC2=C(C(=O)CC(C)(C)C2)C1C` (stereo not drawn) was “inactive”. Turning to `C=CCN(Cc1nc(-c2cc(OC)c3c(c2)OCO3)oc1C)C1CCS(=O)(=O)C1` (stereo not drawn), the Potency result is “inactive”.

For the compound `Cc1cccc(C(=O)N2CCc3c([nH]c4ccccc34)C2CC(C)C)n1` (stereo not drawn), the Potency entry is “inactive”. For `CN1CCN(c2ccc(NC(=O)c3ccc4c(c3)OCCO4)cc2Cl)CC1`, the Potency result was “inactive”. The value for `COc1cccc(NC(=O)COC(=O)CCOc2ccccc2OC)c1` was “inactive”; that for `Cn1cnnc1SCC(=O)NNC(=O)COc1ccc(Br)cc1` was “inactive”. `O=C1N/C(=C/c2cccn2-c2ccccc2)C(=O)N1c1cccc(Cl)c1`: the Potency entry is “inactive”. The value for `COCCNc1nc2nonc2nc1N(C)Cc1ccc(C)cc1` was “inactive”. As to `COc1cccc(/C=N/NC(=O)c2cccc([N+](=O)[O-])c2)c1OS(=O)(=O)c1ccc(C)cc1`, the Potency entry is “inactive”.

With `CC(=O)NC1=NN(C(C)=O)C(C)(CCS(=O)(=O)c2ccc(Cl)c(Cl)c2)S1` (stereo not drawn), the Potency entry was “inactive”. For the compound `COc1ccc(NC(=O)C(=O)NCC(=O)Nc2cccc(C(F)(F)F)c2)cc1`, the Potency result was “inactive”. Under `C=CCn1c(COc2ccccc2)nnc1SCC(=O)NCC(=O)OCC` stands “inactive”. Under `Cc1ccc(S(=O)(=O)N(C)CC(=O)N2CCc3ccccc32)cc1` stands “inactive”; under `CCC(=O)c1ccc(N2CCN(C(=O)c3cc([N+](=O)[O-])ccc3F)CC2)c(F)c1`, “inactive”; under `CCOc1ccc(Br)cc1S(=O)(=O)Nc1cccc(S(=O)(=O)N(CC)CC)c1`, 11.2 µM (active).

Take `CCOC(=O)N1CC=C2C(C#N)=C(N)C(C#N)(C#N)[C@H](c3cccs3)[C@H]2C1`: the Potency was 20 µM (active). With `COC(=O)C(C(=O)OC)C1c2ccccc2C=C(C2CC2)N1C(=O)OC` (stereo not drawn), the Potency entry is “inactive”. Regarding `O=C(/C=C/c1cccc([N+](=O)[O-])c1)NCCSCc1ccco1`, the Potency is 20 µM (active). Under `COCCn1nnnc1C(c1cc2ccc(OC)cc2[nH]c1=O)N1CCc2ccccc2C1` (stereo not drawn) stands 25.1 µM (active); under `Cc1ccc(S(=O)(=O)N2CCOCC2)cc1C(=O)OC1CCCCC1=O` (stereo not drawn), “inactive”. The value for `CCCCC/C=C\CC1OC1CCCCCCCC(=O)O` (stereo not drawn) was “inactive”; that for `Cc1ccc(S(=O)(=O)N(C)C)cc1NC(=O)COC(=O)c1c(C)noc1C` was “inactive”. With `Cc1cc(C)nc(Nc2ncn[nH]2)n1`, the Potency result is “inactive”. On to `Cc1c(Cl)cccc1NC(=O)CSc1ccc(-c2cccnc2)nn1`, for which the Potency entry is “inactive”.

As for `O=C(O)C1CCN(C(=O)OCc2ccccc2)CC1`, the Potency entry was “inactive”. The value for `COc1ccc(C(=O)Nc2ccc(F)cc2F)cc1` was “inactive”. The value for `CC1CCN(C(=S)c2cccc(O)c2)CC1` was 31.6 µM (active). As for `COc1ccccc1Cn1c(C)nnc1-c1cnn(C)c1N`, the Potency entry was “inactive”.

For the compound `O=C(/C=C/c1ccc2c(c1)OCCO2)c1ccc(O)cc1`, the Potency result was “inactive”. The value for `Cc1nc2ccccn2c1C(=O)NN=C1CCN(C)CC1` was 20 µM (active); that for `CCOC(=O)C1=C(C)NC(=S)NC1c1cccs1` (stereo not drawn) was 3.16 µM (active); that for `O=C(Cn1ncc(N2CCCC2)c(Br)c1=O)c1ccc(Cl)cc1` was “inactive”. Consider `CCOc1ccc(N(CC(=O)NCc2ccc(OC)cc2)S(=O)(=O)c2c(C)noc2C)cc1`, for which the Potency entry is “inactive”. Under `O=c1ccn([C@@H]2O[C@H](COP(=O)(O)OP(=O)(O)OP(=O)(O)O)[C@@H](O)[C@H]2O)c(=O)[nH]1` stands “inactive”. Take `N#CCSc1nc2ccccc2c(=O)n1-c1ccccc1`: the Potency is 12.6 µM (active). The value for `Cc1ccc(S(=O)(=O)CCC(=O)OCc2ccccc2)cc1` was “inactive”; that for `NC(=O)C1(N2CCCCC2)CCN(C(=O)c2ccc(C#Cc3ccccc3)o2)CC1` was “inactive”; that for `COc1ccc(Nc2ncc(F)c(N3CCOCC3)n2)cc1` was “inactive”.

Turning to `CCc1[nH]nc(C(=O)N2CCCC(CNS(=O)(=O)c3cccs3)C2)c1C` (stereo not drawn), the Potency entry is “inactive”. The value for `Cc1nc(C)c(-c2csc(NCCc3ccccc3)n2)s1` was “inactive”; that for `Cc1ccc(S(=O)(=O)NCCSC(C)(C)C)cc1` was 17.8 µM (active).

Consider `Cc1noc(C)c1S(=O)(=O)Nc1cc(C(F)(F)F)ccc1N1CCOCC1`, for which the Potency entry was “inactive”.

With `O=C(CSCc1c(F)cccc1Cl)NCC1CCCO1` (stereo not drawn), the Potency result is “inactive”. On to `O=C(Cc1ccc(-c2ccccc2)cc1)NC(c1ccccc1)c1ccccc1`, for which the Potency was 10 µM (active). Take `CCOc1ccccc1/C=N/NC(=O)CNC(=O)COc1ccccc1`: the Potency result is “inactive”.
